# About 83,000 compounds went through this panel and 20% of them were active in at least one assay; those are over-represented in the sample as a whole.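 In brief: 96-well plates, 48 h treatment, single concentration, percent growth endpoint.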 Values without a mark were called inactive. Active and inactive are the calls of the source. Rule for the calls: active = growth percent below 10; inactive = the rest.
# Columns and labels:
# Experiment in all cases: NCI-60 one-dose screen, 48 h (100 = growth as untreated, 0 = no growth, -100 = all killed)
# Conditions in all cases: 10 µM unless noted
# HCT-15 colon = test system: HCT-15 colon
# HT29 colon = test system: HT29 colon
# SNB-75 CNS = test system: SNB-75 CNS
# SNB-19 CNS = test system: SNB-19 CNS
# U251 CNS = test system: U251 CNS
# PC-3 prostate = test system: PC-3 prostate
# SK-MEL-5 melanoma = test system: SK-MEL-5 melanoma
# UACC-62 melanoma = test system: UACC-62 melanoma
# LOX IMVI melanoma = test system: LOX IMVI melanoma
# SK-MEL-28 melanoma = test system: SK-MEL-28 melanoma
# SK-MEL-2 melanoma = test system: SK-MEL-2 melanoma
# SN12C renal = test system: SN12C renal
# UO-31 renal = test system: UO-31 renal
# TK-10 renal = test system: TK-10 renal
# ACHN renal = test system: ACHN renal
# A498 renal = test system: A498 renal
# CCRF-CEM leukemia = test system: CCRF-CEM leukemia
# MOLT-4 leukemia = test system: MOLT-4 leukemia
# CAKI-1 renal = test system: CAKI-1 renal
# EKVX NSCLC = test system: EKVX NSCLC
Compound,growth (HCT-15 colon),growth (HT29 colon),growth (SNB-75 CNS),growth (SNB-19 CNS),growth (U251 CNS),growth (PC-3 prostate),growth (SK-MEL-5 melanoma),growth (UACC-62 melanoma),growth (LOX IMVI melanoma),growth (SK-MEL-28 melanoma),growth (SK-MEL-2 melanoma),growth (SN12C renal),growth (UO-31 renal),growth (TK-10 renal),growth (ACHN renal),growth (A498 renal),growth (CCRF-CEM leukemia),growth (MOLT-4 leukemia),growth (CAKI-1 renal),growth (EKVX NSCLC)
c1ccc(-c2nc3ccccc3[nH]2)c(OCCCCCOc2ccccc2-c2nc3ccccc3[nH]2)c1,58%,74.8%,89.8%,91.7%,74.5%,43.4%,58.9%,59.1%,62%,45.9%,85.4%,63.4%,58.6%,100%,89.4%,71.5%,-44.1% (active),56.3%,–,–
COc1ccc(NC(=O)c2ccc(Nc3ncnc4c3cnn4-c3cccc(F)c3)cc2)cc1,102%,104%,93.9%,94.7%,103%,96.3%,98.4%,94.8%,96%,113%,104%,95.7%,88.6%,103%,99.6%,57.3%,–,100%,90.8%,–
N#CC1=C(N)Oc2c(sc3c(F)cccc23)C1c1ccc([N+](=O)[O-])cc1 (centres undefined),-54.5% (active),-13.6% (active),-35.3% (active),-27.9% (active),-64.5% (active),-10.4% (active),-95.9% (active),-75.6% (active),-83.1% (active),-44.1% (active),-42.2% (active),-79% (active),-26.4% (active),-7.94% (active),-2.28% (active),-36.3% (active),3.46% (active),-1.93% (active),0.858% (active),–
Cc1cc(=O)n(C(=S)Nc2ccc(Cl)cc2)c2cc(O)ccc12,105%,104%,86.1%,102%,101%,95.6%,95.3%,100%,99.3%,114%,–,105%,72.2%,116%,100%,122%,110%,102%,85.1%,94.7%
COC(=O)[C@]1(C)CCC[C@]2(C)[C@H]3C[C@@H]4[C@H]5[C@@H]6CC/C(=N\OCC/C(N)=N/O)[C@H]5[C@@]3(CC[C@H]21)CC4(C(C)C)O6,36.6%,74.2%,66.9%,89.4%,68.4%,47.5%,73.2%,58.5%,69%,88.9%,–,63.4%,50.1%,84.9%,68.4%,82.4%,18.9%,28%,65.1%,62.5%
CCCCCc1ccc(S(=O)(=O)Nc2cc(-c3csc(NC(C)=O)n3)ccc2N2CCN(C)CC2)cc1,4% (active),5.9% (active),37.3%,74.6%,12.2%,41.2%,30.2%,-56.2% (active),-95.4% (active),-80.2% (active),–,61.4%,49.4%,99.3%,54.6%,66.2%,29.8%,12.4%,64.1%,78.2%
CCCC(=O)NC(c1ccc2c(c1)OCO2)c1cc(Cl)c2cccnc2c1O (centres undefined),30.9%,21.2%,6.73% (active),23.7%,17.3%,34.5%,37.5%,11%,23.4%,46.1%,58.7%,38.1%,-8.37% (active),37.6%,18.1%,43.6%,–,16.6%,18.1%,–
NCCCNc1nc2ccccc2c2c(=O)c3cc(Cl)ccc3sc12,-76.9% (active),-45.4% (active),47.9%,22.8%,-95.1% (active),-18.9% (active),46.9%,-6.22% (active),-90.5% (active),-30% (active),–,-66.5% (active),-71.7% (active),24.3%,-37.2% (active),70.2%,-28.5% (active),-61.8% (active),22.1%,57.4%
Nc1ncccc1O,18.7%,26.6%,121%,101%,81.4%,133%,101%,89.3%,75.2%,106%,17.3%,96.7%,92.5%,108%,5.59% (active),99.7%,84.6%,65%,56.6%,–
Fc1cc2[nH]ncc2c2c3c(c(-c4cn[nH]c4C(F)(F)F)nc12)CCCC3,4.79% (active),6.14% (active),-26.5% (active),8.83% (active),-0.282% (active),34.6%,-66.3% (active),-4.44% (active),-50.6% (active),0.426% (active),–,4.98% (active),-7.31% (active),-8.31% (active),0.165% (active),-63.9% (active),1.34% (active),10.9%,-7.15% (active),8.29% (active)
CCCCn1c(NC(C)=O)c(S(=O)(=O)c2ccccc2)c2nc3ccccc3nc21,101%,124%,89.8%,98.7%,103%,96%,100%,97.8%,101%,122%,121%,103%,92%,–,106%,87.3%,77.7%,82.5%,104%,–
CCOc1ccc(/C=C/C(=O)c2cccc(OCCCOc3cccc(C(=O)/C=C/c4ccc(OCC)cc4)c3)c2)cc1,75.9%,94.2%,83.9%,92.1%,103%,75.2%,75.2%,57.9%,83.5%,87.1%,–,79.5%,73.4%,120%,79.4%,73.4%,67.9%,73.5%,78%,76.9%
COC(=O)Cn1c2c(c3c(OC)cccc31)C(=O)c1ccccc1-2,101%,95.8%,90.8%,90.5%,89.9%,87.4%,102%,93.3%,91.8%,97.1%,109%,91.4%,82.5%,–,94.9%,101%,81.4%,83.8%,110%,–
O=c1oc2c(cnc3ccccc32)cc1-c1cccc(Cl)c1,101%,108%,95.6%,98.5%,98.2%,97.7%,107%,96.1%,102%,105%,–,98.3%,90.4%,118%,104%,83.1%,76.5%,96.3%,92%,99.1%
CC(C)CCC[C@@H](C)[C@H]1CC[C@H]2[C@@H]3CC=C4c5sc(Nc6cc(C(F)(F)F)cc(C(F)(F)F)c6)nc5CC[C@]4(C)[C@H]3CC[C@]12C,101%,110%,95.5%,98.6%,96%,92.8%,100%,94.5%,96.8%,113%,124%,92.3%,73.4%,119%,106%,–,107%,103%,85.6%,–
